Measured values from the supplement of paper PMC10646978.
± gives the standard deviation.

Key:
Conditions in all cases: modulator concentration 10 µM
[1] = system: RAW-Dual (murine macrophage reporter line); experiment: NF-kB reporter (SEAP) activity fold change vs agonist alone; higher = enhanced NF-kB activity
Outline: (§1)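 Compound reached 10 μM final in each well by pin transfer, onto RAW-Dual murine macrophage reporter cells seeded at 50 000 per well in 384-well plates. After 1 hour at 37 °C, the cells were stimulated overnight with a PRR agonist. SEAP in the supernatant was read with QUANTI-Blue at 620 nm absorbance for NF-κB, and Lucia luciferase was read with QUANTI-Luc luminescence for IRF. Each signal was turned into fold change against the mean agonist-only control on the same plate, and two replicate plates were averaged with propagated errors.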

[2] = system: RAW-Dual (murine macrophage reporter line); experiment: IRF reporter (Lucia luciferase) activity fold change vs agonist alone; higher = enhanced IRF activity
Outline: as §1

[3] = system: RAW-Dual (murine macrophage reporter line); experiment: viability score (confluency relative to resting cells, overnight) (fraction); higher = more viable, active = viable (0.7 or more)
Outline: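 A compound met the cutoff when both of two confluency masks exceeded 70% of resting cells. Those masks were made with IncuCyte software from IncuCyte images of RAW-Dual macrophages treated overnight at 10 μM final. This is the basis of the viability score, which is confluency relative to resting cells.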

[4] = agonist: CpG ODN 1826 0.5 ug/mL

Row | Structure (SMILES) | NF-kB reporter [1, 4] | NF-kB reporter ([1]; agonist: LPS 0.1 ug/mL) | NF-kB reporter ([1]; agonist: MPLA […]) | IRF reporter ([2]; agonist: 3'3'-cGAMP 10 ug/mL) | IRF reporter ([2]; agonist: LPS 0.1 ug/mL) | IRF reporter ([2]; agonist: MPLA […]) | viability score [3]
1 | CC(=O)N1CC(C(=O)Nc2ccc(Br)c(C)c2)C1 | 1.05 ± 0.071 | 0.996 ± 0.082 | 0.973 ± 0.053 | 0.988 ± 0.035 | 1.03 ± 0.048 | 0.909 ± 0.089 | 0.997 (active)
2 | COc1cc2nc(N3CCN(C(=O)C4COc5ccccc5O4)CC3)nc(N)c2cc1OC.CS(=O)(=O)O (centres undefined) | 0.103 ± 0.014 | 1.29 ± 0.2 | 1.2 ± 0.082 | 0.273 ± 0.017 | 1.44 ± 0.33 | 1.97 ± 0.15 | 0.914 (active)
3 | O=[N+]([O-])c1ccccc1S(=O)(=O)NCc1ccc2c(c1)OCO2 | 1 ± 0.088 | 0.988 ± 0.075 | 0.937 ± 0.092 | 0.89 ± 0.028 | 1.05 ± 0.14 | 1.09 ± 0.2 | 1.03 (active)
4 | O=c1c(-n2ccnn2)c[nH]n1-c1cc(N2CCOCC2)ncn1 | 0.74 ± 0.2 | 0.846 ± 0.046 | 0.853 ± 0.054 | 0.878 ± 0.04 | 1.09 ± 0.26 | 1.09 ± 0.15 | 1 (active)
5 | CCCc1nc(-c2ccccc2)c(-c2ccc(OC)c(OC)c2)c(=O)[nH]1 | 0.803 ± 0.067 | 0.844 ± 0.1 | 1.06 ± 0.1 | 0.933 ± 0.057 | 1.46 ± 0.084 | 1.78 ± 0.16 | 1.01 (active)
6 | Br.CC(=O)c1cccc(Nc2nc(-c3c(C)nc4cc(C)ccn34)cs2)c1 | 0.774 ± 0.051 | 1.16 ± 0.087 | 1.62 ± 0.095 | 0.691 ± 0.13 | 1.17 ± 0.06 | 2.65 ± 0.53 | 0.25 (inactive)
7 | COc1ccc(NC(=O)CN(c2ccc(C)c(C)c2)S(C)(=O)=O)cc1Cl | 0.912 ± 0.096 | 1.14 ± 0.12 | 0.886 ± 0.032 | 0.857 ± 0.14 | 0.973 ± 0.045 | 0.858 ± 0.079 | 1 (active)
8 | COc1ccc2c(Cl)c(C(=O)N3CCc4ccccc4C3)sc2c1 | 0.875 ± 0.13 | 0.87 ± 0.052 | 1.81 ± 0.77 | 0.845 ± 0.05 | 1.38 ± 0.095 | 1.48 ± 0.13 | 1.01 (active)
9 | CC1(C)CC(=O)C2=C(C1)OC(N)=C(C#N)C21C(=O)Nc2ccc(Br)cc21 (centres undefined) | 0.954 ± 0.077 | 1.05 ± 0.08 | 0.955 ± 0.057 | 0.967 ± 0.032 | 1.18 ± 0.1 | 1.03 ± 0.096 | 1.01 (active)
10 | CC(C)(C)C1CCC(OC(=O)CCC(=O)O)CC1 (centres undefined) | 0.999 ± 0.16 | 0.931 ± 0.073 | 0.903 ± 0.087 | 1.07 ± 0.049 | 1.32 ± 0.21 | 1.32 ± 0.24 | 0.997 (active)
11 | CCOC(=O)C1=C(C)N(c2ccc(OC)cc2)C(=O)C1=Cc1ccc(C(=O)O)cc1 | 0.751 ± 0.13 | 1.12 ± 0.087 | 0.984 ± 0.076 | 0.642 ± 0.022 | 1.32 ± 0.16 | 1.39 ± 0.15 | 0.997 (active)
12 | CC1CC(C)CN(S(=O)(=O)CCCOc2ccc3c(c2)OCO3)C1 (centres undefined) | 1.05 ± 0.06 | 1.04 ± 0.064 | 1.01 ± 0.061 | 0.906 ± 0.03 | 1.24 ± 0.09 | 1.05 ± 0.14 | 0.956 (active)
13 | CSc1ccc(C2Nc3ccccc3-c3nnc(SCc4ccc(C)cc4)nc3O2)cc1 (centres undefined) | 0.817 ± 0.094 | 0.952 ± 0.047 | 1.19 ± 0.1 | 0.877 ± 0.058 | 1.08 ± 0.091 | 1.18 ± 0.14 | 1.01 (active)
14 | CCCC(CCC)C(N)=O | 1.09 ± 0.093 | 0.95 ± 0.083 | 0.999 ± 0.023 | 1.08 ± 0.17 | 1.04 ± 0.12 | 0.983 ± 0.19 | 0.996 (active)
15 | COC(=O)C1=CN(CC2CCCO2)C=C(C(=O)OC)C1c1cccc(Br)c1 (centres undefined) | 0.886 ± 0.18 | 0.871 ± 0.088 | 0.944 ± 0.073 | 0.975 ± 0.037 | 1.21 ± 0.13 | 1.29 ± 0.13 | 1 (active)
16 | CCOc1ccccc1OCCCCOc1ccc(Cl)c(C)c1 | 0.947 ± 0.11 | 1.12 ± 0.081 | 1.07 ± 0.084 | 0.937 ± 0.1 | 1.03 ± 0.16 | 1.15 ± 0.35 | 1 (active)
17 | Cc1ccc(Nc2nc(Cl)nc(Nc3ccc(C(C)C)cc3)n2)cc1 | 0.851 ± 0.067 | 1.06 ± 0.078 | 1.19 ± 0.13 | 0.828 ± 0.045 | 1.1 ± 0.19 | 1.33 ± 0.32 | 1.03 (active)
18 | O=[N+]([O-])c1ccccc1S(=O)(=O)N1CCCC1 | 0.974 ± 0.11 | 1.06 ± 0.065 | 0.907 ± 0.055 | 0.921 ± 0.042 | 1.34 ± 0.087 | 1.23 ± 0.25 | 1.01 (active)
19 | CCN(CC)c1ccc(C=Nc2c(C)cc(C)cc2C)cc1 | 0.97 ± 0.08 | 1.03 ± 0.086 | 0.959 ± 0.054 | 0.894 ± 0.046 | 0.968 ± 0.063 | 0.94 ± 0.065 | 1 (active)
20 | COc1ccc(C=CC(=O)O)cc1OC | 1.03 ± 0.077 | 1.1 ± 0.059 | 1 ± 0.022 | 1.03 ± 0.06 | 0.954 ± 0.078 | 0.973 ± 0.095 | 0.996 (active)
21 | CC1=C(CC(=O)O)c2cc(F)ccc2/C1=C\c1ccc(S(C)=O)cc1 (centres undefined) | 0.984 ± 0.14 | 0.828 ± 0.061 | 1.13 ± 0.098 | 1.09 ± 0.051 | 1.23 ± 0.073 | 1.41 ± 0.13 | 1 (active)
22 | CCCNCC(O)COc1ccccc1C(=O)CCc1ccccc1 (centres undefined) | 0.639 ± 0.086 | 0.988 ± 0.098 | 1.21 ± 0.066 | 0.989 ± 0.07 | 0.948 ± 0.095 | 0.869 ± 0.16 | 0.826 (active)
23 | O=S(=O)(Nc1ccnc2ccccc12)c1ccccc1 | 0.928 ± 0.075 | 0.88 ± 0.066 | 0.936 ± 0.088 | 0.858 ± 0.03 | 1.12 ± 0.11 | 1.15 ± 0.19 | 1.03 (active)
24 | CO[C@@]12[C@H](COC(N)=O)C3=C(C(=O)C(C)=C(N)C3=O)N1C[C@@H]1N[C@@H]12 | 2.4 ± 0.14 | 1.47 ± 0.1 | 2.16 ± 0.18 | 1.21 ± 0.069 | 1.42 ± 0.099 | 1.24 ± 0.24 | 0.644 (inactive)
25 | COc1ccc(C(=O)C=Cc2cc(OC)c(OC)cc2OC)c(OC)c1 | 0.958 ± 0.24 | 0.902 ± 0.13 | 0.839 ± 0.067 | 0.506 ± 0.013 | 1.15 ± 0.16 | 1.06 ± 0.17 | 1 (active)
26 | CCC(c1ccc(O)cc1)C(CC)c1ccc(O)cc1 (centres undefined) [Prestw-699] | 0.567 ± 0.043 | 0.883 ± 0.068 | 1.02 ± 0.1 | 0.75 ± 0.13 | 0.84 ± 0.11 | 1.06 ± 0.16 | 0.181 (inactive)
27 | O=C(O)c1cc2ccccc2[nH]1 | 1.02 ± 0.087 | 0.963 ± 0.08 | 1.02 ± 0.024 | 1.02 ± 0.071 | 0.975 ± 0.14 | 0.889 ± 0.23 | 1 (active)
